Measurements taken from PubChem BioAssay (Tox21).
Values without a mark were called inactive. Records with an inconclusive call do not appear. Entries that show only a call come without a potency. The source made the active and inactive calls. Unless noted, the call rests on the fitted dose curve; in most records, active means well fitted curve in the direction sought with a large enough effect in the repeat runs; inconclusive means weak or mixed curves; inactive means no such curve, though single readings can be large; an effect the other way counts as inactive or inconclusive.

Tests used:
[1] = A CellTox Green Cytotoxicity Assay to monitor cytotoxicity in HEK293 cells - 32 hour (AID 1224881); further: nearly all actives have a fitted effect of over 40% in size
How it was run: (§1)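 Dead-cell fluorescence measured kinetically: asymmetric cyanine dye, HEK293, 600 cells/well, 5 h settle, 23 nL cpd/DMSO, 37 C, reads 0–40 h every 8 h.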

[2] = A CellTox Green Cytotoxicity Assay to monitor cytotoxicity in HepG2 cells - 0 hour (AID 1224882); further: nearly all actives have a fitted effect of over 35% in size
How it was run: (§2)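 First, HepG2 cells (600/well) mixed with reagent were plated; second, after 5 h at 37 C they received compounds via pintool; third, fluorescence was measured at 0 h through 40 h at 8 h intervals.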

[3] = A CellTox Green Cytotoxicity Assay to monitor cytotoxicity in HepG2 cells - 32 hour (AID 1224883); further: nearly all actives have a fitted effect of over 50% in size
How it was run: as §2

[4] = A CellTox Green Cytotoxicity Assay to monitor cytotoxicity in HEK293 cells - 8 hour (AID 1224884); further: nearly all actives have a fitted effect of over 35% in size
How it was run: as §1

[5] = qHTS RealTime-Glo MT Cell Viability Assay in HepG2 cells - 16 hour (AID 1224885); further: nearly all actives have a fitted effect of over 50% in size
How it was run: (§3)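 qHTS, HepG2, 600 cells/well, RealTime-Glo (NanoLuc + prosubstrate) added with cells; 5 h preincubation; DMSO compound addition; 37 C; luminescence at 0/8/16/24/32/40 h.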

[6] = qHTS RealTime-Glo MT Cell Viability Assay in HEK293 cells - 24 hour (AID 1224886); further: top concentration of the series differs between compounds; nearly all actives have a fitted effect of over 50% in size
How it was run: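 Assay medium contained NanoLuc luciferase plus cell-permeant prosubstrate, added with HEK293 cells at 600 cells/well. After 5 h at 37 C/5% CO2 compounds were added; plates stayed at 37 C for 40 h with serial luminescence reads.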

[7] = qHTS RealTime-Glo MT Cell Viability Assay in HEK293 cells - 8 hour (AID 1224887); further: top concentration of the series differs between compounds; nearly all actives have a fitted effect of over 50% in size
How it was run: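 600 HEK293 cells per well, dispensed already mixed with RealTime-Glo MT reagents. Compound dosing came 5 h later. The same wells were read for luminescence at 0, 8, 16, 24, 32 and 40 h of exposure at 37 C.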

[8] = A CellTox Green Cytotoxicity Assay to monitor cytotoxicity in HEK293 cells - 16 hour (AID 1224888); further: nearly all actives have a fitted effect of over 35% in size
How it was run: as §1

[9] = qHTS RealTime-Glo MT Cell Viability Assay in HepG2 cells - 0 hour (AID 1224889); further: nearly all actives have a fitted effect of over 50% in size
How it was run: as §3

[10] = A CellTox Green Cytotoxicity Assay to monitor cytotoxicity in HepG2 cells - 8 hour (AID 1224890); further: nearly all actives have a fitted effect of over 45% in size
How it was run: as §2

[11] = qHTS assay to identify small molecule antagonists of the estrogen receptor alpha (ER-alpha) signaling pathway using the BG1 cell line in the presence of 0.1 nM 17-beta-estradiol - cell viability counter screen (AID 1259241); further: nearly all actives have a fitted effect of over 40% in size
How it was run: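 VM7Luc4E2, 4,000 cells/well, phenol red-free medium + 10% charcoal-stripped FBS; 24 hr plating; cpd + 0.1 nM E2 final, 22 hr 37C/5% CO2; CellTiter-Fluor 30 min, fluorescence.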

[12] = qHTS assay to identify small molecule antagonists of the androgen receptor (AR) signaling pathway using the MDA cell line in the presence of 0.5 nM R1881 - cell viability counter screen (AID 1259242); further: nearly all actives have a fitted effect of over 45% in size
How it was run: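 qHTS format. MDA-kb2 (MMTV-luc, AR/GR responsive) + cpd + 0.5 nM R1881 final, 16 hr 37C/0% CO2 → CellTiter-Fluor 30 min → fluorescence intensity.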

[13] = qHTS assay to identify small molecule HDAC inhibitors (AID 1259364); further: potency means the concentration at half of the fitted maximal effect;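 further: wild-type HCT-116 cells with endogenous class I/II HDAC activity; nearly all actives have a fitted effect of over 45% in size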
How it was run: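 Quantitative high-throughput format: overnight-seeded HCT-116 cells got compounds for 2 hr at 37C; HDAC-Glo I/II reagent added, 30 min RT, luminescence measured.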

[14] = qHTS assay to identify small molecule agonists of the sonic hedgehog signaling (Shh) pathway - cell viability counter screen (AID 1259366); further: nearly all actives have a fitted effect of over 50% in size
How it was run: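 Cytotoxicity counter screen run in the same wells as the Shh reporter assay. NIH/3T3 cells carrying a Gli1 response element–driven luciferase were treated with DMSO-dissolved compounds for 24hr, and live-cell protease activity was measured with CellTiter-Fluor.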

[15] = qHTS assay to identify small molecule antagonists of the sonic hedgehog signaling (Shh) pathway - cell viability counter screen (AID 1259367); further: nearly all actives have a fitted effect of over 55% in size
How it was run: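 Tox21 library chemicals were tested on a Gli1-Luc NIH/3T3 clone (2,000 cells/well) stimulated by conditioned medium; viability was quantified as fluorescence from CellTiter-Fluor reagent added at 23 hr.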

[16] = qHTS assay to identify small molecule HDAC inhibitors - cell viability counter screen (AID 1259365)
How it was run: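 Luminescence from CellTiter-Glo, developed 30min at room temperature, reports viability of wild-type HCT-116 cells treated 2hr with compounds at 37 C and 5% CO2 after overnight plating.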

[17] = biological target: Estrogen receptor (Homo sapiens) (UniProt P03372); experiment: qHTS assay to identify small molecule antagonists of the estrogen receptor alpha (ER-alpha) signaling pathway using the BG1 cell line in the presence of 0.1 nM 17-beta-estradiol (AID 1259244); further: nearly all actives have a fitted effect of over 50% in size
Estrogen receptor (Homo sapiens), sequence (P03372 whole entry, looked up): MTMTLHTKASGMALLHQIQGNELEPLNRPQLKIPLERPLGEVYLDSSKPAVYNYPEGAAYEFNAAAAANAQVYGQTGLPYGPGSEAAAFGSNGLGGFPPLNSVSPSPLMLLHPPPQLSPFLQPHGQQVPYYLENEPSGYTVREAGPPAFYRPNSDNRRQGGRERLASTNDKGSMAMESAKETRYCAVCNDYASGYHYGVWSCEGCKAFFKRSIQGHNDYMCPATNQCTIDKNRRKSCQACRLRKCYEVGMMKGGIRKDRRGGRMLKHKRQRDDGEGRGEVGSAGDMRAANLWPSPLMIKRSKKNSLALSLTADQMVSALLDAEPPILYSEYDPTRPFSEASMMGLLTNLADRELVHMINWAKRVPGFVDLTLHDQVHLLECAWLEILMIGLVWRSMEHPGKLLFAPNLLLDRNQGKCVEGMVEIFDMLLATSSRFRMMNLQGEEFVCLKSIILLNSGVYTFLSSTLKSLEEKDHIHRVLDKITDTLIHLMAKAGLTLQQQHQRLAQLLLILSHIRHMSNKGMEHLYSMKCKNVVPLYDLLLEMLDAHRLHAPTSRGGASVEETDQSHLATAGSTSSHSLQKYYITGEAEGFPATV
How it was run: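 Reporter is a stably transfected luciferase under four estrogen responsive elements in VM7Luc4E2 cells expressing native full-length ER-alpha; inhibition of 0.1 nM (final) 17beta-estradiol-driven signal over 22 h is read by luminescence.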

[18] = biological target: Androgen receptor (Homo sapiens) (UniProt P10275); experiment: qHTS assay to identify small molecule antagonists of the androgen receptor (AR) signaling pathway using the MDA cell line in the presence of 0.5 nM R1881 (AID 1259243); further: nearly all actives have a fitted effect of over 50% in size
Androgen receptor (Homo sapiens), sequence (P10275 whole entry, looked up): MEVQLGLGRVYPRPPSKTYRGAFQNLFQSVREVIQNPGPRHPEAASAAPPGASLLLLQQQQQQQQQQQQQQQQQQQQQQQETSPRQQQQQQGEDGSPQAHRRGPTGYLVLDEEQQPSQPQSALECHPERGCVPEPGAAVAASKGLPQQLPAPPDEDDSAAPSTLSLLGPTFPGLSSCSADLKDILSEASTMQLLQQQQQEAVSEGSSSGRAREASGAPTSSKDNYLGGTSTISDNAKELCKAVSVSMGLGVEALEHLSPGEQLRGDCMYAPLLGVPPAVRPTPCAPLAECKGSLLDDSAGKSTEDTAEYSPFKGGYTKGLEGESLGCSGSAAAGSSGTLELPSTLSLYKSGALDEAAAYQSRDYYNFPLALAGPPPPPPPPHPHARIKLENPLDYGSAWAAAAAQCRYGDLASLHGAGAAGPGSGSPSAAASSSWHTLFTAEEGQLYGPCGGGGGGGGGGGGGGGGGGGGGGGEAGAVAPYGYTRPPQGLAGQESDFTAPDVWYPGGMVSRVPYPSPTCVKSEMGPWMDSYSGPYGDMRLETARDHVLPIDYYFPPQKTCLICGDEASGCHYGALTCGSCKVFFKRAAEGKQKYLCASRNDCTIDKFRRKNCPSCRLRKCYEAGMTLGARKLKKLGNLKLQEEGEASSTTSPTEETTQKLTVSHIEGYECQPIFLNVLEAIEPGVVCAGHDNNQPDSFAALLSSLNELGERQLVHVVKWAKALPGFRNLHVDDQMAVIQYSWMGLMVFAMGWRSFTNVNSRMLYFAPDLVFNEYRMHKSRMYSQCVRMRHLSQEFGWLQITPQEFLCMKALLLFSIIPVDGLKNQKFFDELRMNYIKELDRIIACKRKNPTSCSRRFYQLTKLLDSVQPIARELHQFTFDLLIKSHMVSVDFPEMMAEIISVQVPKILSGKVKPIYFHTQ
How it was run: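 Antagonist mode quantitative HTS in MDA-kb2 MMTV-luciferase cells, agonist R1881 at 0.5 nM final, 16 hr exposure at 37C and 0% CO2, luminescent detection.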

[19] = qHTS assay to identify small molecule phospholipidosis (PLD) inducers (AID 1259344; active means well fitted curve in the direction sought with a large enough effect; an effect the other way counts as inactive or inconclusive)
How it was run: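 Image-based: LipidTOX Red pit count/intensity per well and per cell; HepG2, 24 h compound at 37 C, PFA fixation, Hoechst counterstain.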

SMILES	Potency [1]	outcome [2]	Potency [3]	Potency [4]	outcome [5]	Potency [6]	Potency [7]	outcome [8]	Potency [9]	outcome [10]	Potency [11]	outcome [12]	Potency [13]	Potency [14]	Potency [15]	outcome [16]	Potency [17]	Potency [18]	outcome [19]
COc1ccc(C2CNC(=O)C2)cc1OC1CCCC1 (stereo not drawn)	inactive	inactive	inactive	inactive	inactive	inactive	inactive	inactive	inactive	inactive	inactive	inactive	inactive	inactive	inactive	–	–	–	–
COc1ccc(Br)c(C)c1	inactive	inactive	inactive	inactive	inactive	inactive	inactive	inactive	inactive	–	inactive	–	inactive	inactive	inactive	inactive	–	–	–
O=C1CC(c2ccc(Cl)cc2)CC(=O)N1	inactive	inactive	inactive	–	inactive	inactive	inactive	inactive	–	inactive	inactive	inactive	inactive	inactive	inactive	inactive	inactive	–	–
CC(C)(C)c1nnc(NS(=O)(=O)c2ccc(N)cc2)s1	inactive	inactive	inactive	inactive	inactive	inactive	inactive	inactive	inactive	inactive	inactive	–	inactive	inactive	inactive	–	inactive	inactive	–
CCOC(=O)[C@H](CCc1ccccc1)N[C@@H](C)C(=O)N1C(=O)N(C)C[C@H]1C(=O)O	inactive	inactive	inactive	inactive	inactive	inactive	inactive	inactive	inactive	inactive	inactive	inactive	inactive	inactive	inactive	inactive	inactive	–	–
CC(=O)N[C@@H](CCC(=O)O)C(=O)O	inactive	inactive	inactive	–	inactive	inactive	–	inactive	inactive	inactive	inactive	–	inactive	inactive	inactive	inactive	–	–	inactive
Nc1nnc(-c2cccc(Cl)c2Cl)c(N)n1	inactive	inactive	inactive	inactive	–	–	–	inactive	–	inactive	inactive	inactive	inactive	inactive	inactive	inactive	–	–	inactive
CCOCCOC(=O)/C=C/c1ccc(OC)cc1	inactive	inactive	inactive	inactive	inactive	inactive	–	inactive	inactive	inactive	inactive	inactive	11.9 µM (active)	inactive	inactive	–	inactive	–	–
COCCOCCOCCOCCOCCO	inactive	inactive	inactive	inactive	inactive	inactive	–	inactive	–	inactive	inactive	inactive	inactive	inactive	inactive	inactive	–	–	–
CC(C)CC(=O)O	inactive	inactive	inactive	inactive	inactive	inactive	inactive	inactive	inactive	–	inactive	inactive	inactive	inactive	inactive	inactive	inactive	–	–
CCCOC(OCCC)OCCC	inactive	inactive	inactive	inactive	inactive	inactive	inactive	inactive	inactive	inactive	inactive	inactive	inactive	inactive	inactive	inactive	–	–	–
COc1cc(N)ccc1C	inactive	inactive	inactive	inactive	inactive	inactive	inactive	inactive	inactive	inactive	inactive	inactive	inactive	inactive	inactive	inactive	–	–	–
CC(C)NCC(O)COc1cccc2[nH]ccc12 (stereo not drawn)	inactive	inactive	inactive	inactive	inactive	inactive	inactive	inactive	inactive	–	inactive	inactive	inactive	inactive	inactive	inactive	–	inactive	–
O=C(OCC(COC(=O)c1cccnc1)(COC(=O)c1cccnc1)COC(=O)c1cccnc1)c1cccnc1	inactive	inactive	inactive	inactive	inactive	inactive	inactive	inactive	inactive	–	inactive	inactive	inactive	inactive	inactive	inactive	inactive	inactive	inactive
N#Cc1ccc(C(=O)O)cc1	inactive	inactive	inactive	inactive	inactive	inactive	inactive	inactive	inactive	–	inactive	inactive	inactive	inactive	inactive	inactive	–	inactive	–
NCCN1CCOCC1	inactive	inactive	inactive	inactive	inactive	inactive	inactive	inactive	–	inactive	inactive	inactive	inactive	inactive	inactive	inactive	–	–	–
Nc1ccc2cc(S(=O)(=O)O)cc(O)c2c1	inactive	inactive	inactive	inactive	inactive	inactive	inactive	inactive	inactive	inactive	–	–	inactive	inactive	inactive	inactive	inactive	inactive	–
CCCCCOC(=O)CCC	inactive	inactive	inactive	–	inactive	inactive	inactive	inactive	inactive	inactive	inactive	inactive	inactive	inactive	inactive	–	–	–	–
CCc1ccc(C=O)cc1	inactive	inactive	inactive	inactive	inactive	inactive	inactive	inactive	inactive	inactive	inactive	inactive	inactive	inactive	inactive	inactive	–	–	–
OCCC(F)(F)C(F)(F)C(F)(F)C(F)(F)C(F)(F)C(F)(F)C(F)(F)C(F)(F)F	inactive	inactive	inactive	inactive	inactive	inactive	inactive	inactive	inactive	inactive	inactive	–	inactive	inactive	inactive	–	inactive	inactive	–
